Measured values: PubChem BioAssay (NCI)
Compounds without any hit were thinned out: in the full panel of roughly 83,000, 20% have a hit.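 Values shown are percent growth following 48 h exposure of cells in 96-well plates to a single concentration of compound; below 10 was considered active.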 A number with no mark means an inactive call. The source made the active and inactive calls.

Columns and labels:
Experiment in all cases: NCI-60 one-dose screen, 48 h (100 = growth as untreated, 0 = no growth, -100 = all killed)
Settings in all cases: 10 µM unless noted
RPMI-8226 leukemia = tested on: RPMI-8226 leukemia
OVCAR-8 ovarian = tested on: OVCAR-8 ovarian
OVCAR-5 ovarian = tested on: OVCAR-5 ovarian
OVCAR-4 ovarian = tested on: OVCAR-4 ovarian
SK-OV-3 ovarian = tested on: SK-OV-3 ovarian
OVCAR-3 ovarian = tested on: OVCAR-3 ovarian
HS 578T breast = tested on: HS 578T breast
NCI/ADR-RES ovarian = tested on: NCI/ADR-RES ovarian
T-47D breast = tested on: T-47D breast
BT-549 breast = tested on: BT-549 breast
MDA-MB-435 melanoma = tested on: MDA-MB-435 melanoma
SW-620 colon = tested on: SW-620 colon
MCF7 breast = tested on: MCF7 breast
HCT-116 colon = tested on: HCT-116 colon
HCC-2998 colon = tested on: HCC-2998 colon
KM12 colon = tested on: KM12 colon
IGROV1 ovarian = tested on: IGROV1 ovarian

SMILES	growth (RPMI-8226 leukemia)	growth (OVCAR-8 ovarian)	growth (OVCAR-5 ovarian)	growth (OVCAR-4 ovarian)	growth (SK-OV-3 ovarian)	growth (OVCAR-3 ovarian)	growth (HS 578T breast)	growth (NCI/ADR-RES ovarian)	growth (T-47D breast)	growth (BT-549 breast)	growth (MDA-MB-435 melanoma)	growth (SW-620 colon)	growth (MCF7 breast)	growth (HCT-116 colon)	growth (HCC-2998 colon)	growth (KM12 colon)	growth (IGROV1 ovarian)
CCCNc1nc(SC)nc(-c2cccc(N)c2)c1C#N	103%	99.1%	101%	92.4%	93.7%	110%	93.1%	101%	86.2%	97.7%	103%	98.7%	89.1%	96.3%	108%	101%	–
C=CC[N+]1(CC)CCN=C1CCCCCCCCCCCCCCCCC (configuration not stated)	–	-95.2% (active)	-97.5% (active)	-72.2% (active)	-78.9% (active)	-94.1% (active)	–	-21.6% (active)	-62.9% (active)	-75.9% (active)	-85% (active)	-89.7% (active)	-81.7% (active)	-100% (active)	-73.5% (active)	-97.9% (active)	-86% (active)
Cc1csc2ccc(Cl)cc12	109%	–	102%	98.1%	96.5%	111%	104%	103%	104%	104%	103%	102%	98.3%	106%	109%	111%	–
O=C(NC(Cc1ccccc1)C(=O)CCl)OCc1ccccc1 (configuration not stated)	9.51% (active)	–	92.3%	62.7%	87.8%	76%	99.5%	75.1%	70.7%	41.4%	16.1%	48.4%	29%	45.9%	97.1%	89.1%	87.7%
C[C@@H]1CC[C@@H]2[C@@H]1[C@H](OC(=O)/C=C/c1ccccc1)[C@]1(c3ccccc3)C[C@@H](OC(=O)CO)[C@@]2(C)O1	97.7%	54.3%	99.8%	103%	96.1%	103%	-20% (active)	62.1%	89.5%	17.1%	99.2%	96.6%	84.3%	89.5%	99.4%	96%	–
CCOC(=O)c1cnc2ccc(OC)cc2c1Nc1cccc(S(=O)(=O)NC)c1	–	100%	102%	104%	113%	103%	52.3%	90%	98%	80.1%	103%	113%	80.9%	96.7%	101%	96.1%	113%
COc1ccc(-c2cc(-c3cccnc3)nc3sc4c(=O)n(-c5ccc(C)cc5)nnc4c23)cc1OC	–	105%	90%	109%	95%	107%	93.9%	102%	99.3%	103%	99.3%	94.4%	99.7%	95%	109%	103%	99.6%
CCOC(=O)CC(=O)c1c(C)cc(C)cc1C	90.3%	102%	–	113%	105%	117%	91.7%	102%	121%	93.5%	98.6%	103%	97.5%	91.2%	–	95.5%	108%
COc1ccc(-c2cc(NC(=O)Nc3ccc(O)cc3)no2)cc1	82.1%	90.1%	82.9%	76.7%	111%	87.4%	89.3%	67.8%	70.5%	64.5%	67.6%	76.3%	70.2%	90%	82.7%	20.8%	–
O=C(/C=C\c1ccc2ccccc2n1)c1cc(Cl)ccc1O	–	63.6%	81.3%	73.6%	111%	43.5%	95.1%	60.4%	28.3%	71.5%	51.8%	29%	27.9%	48.6%	84.4%	74.2%	86.1%
